Here are results for 16 compounds from PubChem BioAssay.

Calls of active or inactive are those of the source.

In assay [1] the test system is Plasmodium falciparum Sir2 (PF13_0152, Sir2A). The assay can be described thus: pfSir2 binders on small-molecule microarrays, primary screen, biochemical, small-molecule microarray, 635 nm fluorescence (AID 1098).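 Note: score merges spot fluorescence intensity with its signal-to-noise ratio.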 The settings on record: small-molecule microarray binding, fluorescence 635 nm; higher = more signal.
A short description of assay [2]: small-molecule microarray binders of probe aDKK1, primary screen, biochemical, biotinylated probe, 635/667 nm fluorescence (AID 1099).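 Note: score merges 667nm spot fluorescence with signal to noise across triplicate slides; reference of the scale not given here.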 The settings on record: higher = more signal.
Assay [3] in a line: small-molecule microarray binders of probe aCHRDL2, primary screen, biochemical, biotinylated probe, 635/667 nm fluorescence (AID 1100). As to conditions: higher = more signal.
Assay [4] can be described thus: splicing luciferase reporter signal modulators, primary screen, spliceosome inhibition project, cell-based, HEK293, splice +/- reporter (AID 1101).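 Note: HEK293 cells carrying a splicing-competent luciferase reporter gene; test concentration not given here.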 The settings on record: luminescence, 24 h, higher = more signal, called active from +8 up or from −8 down.
For assay [5], the target named is Fibroblast growth factor 10 (Homo sapiens) (UniProt O15520). The assay can be described thus: FGF10 binders on small-molecule microarrays, primary screen, biochemical, small-molecule microarray, 635 nm fluorescence (AID 1102). The settings on record: FGF10 binding, fluorescence 635 nm, higher = more signal.
Chain of Fibroblast growth factor 10 (Homo sapiens) (O15520 whole entry, looked up): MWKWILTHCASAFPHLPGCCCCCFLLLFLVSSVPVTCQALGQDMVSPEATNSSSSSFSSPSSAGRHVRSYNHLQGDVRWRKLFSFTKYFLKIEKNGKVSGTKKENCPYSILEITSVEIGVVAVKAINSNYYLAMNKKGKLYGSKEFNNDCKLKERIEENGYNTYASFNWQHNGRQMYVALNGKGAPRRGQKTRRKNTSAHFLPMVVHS
Assay [6] deals with glycogen synthase kinase-3 (GSK3A per assay name; protocol says GSK3B). The assay can be described thus: GSK3 binders on small-molecule microarrays, primary screen, biochemical, small-molecule microarray, 635 nm fluorescence, GSK3A (AID 1103). Note: the record names both GSK3A and GSK3B. As to conditions: small-molecule microarray binding, fluorescence 635 nm; higher = more signal.
Assay [7] deals with Epidermal growth factor receptor (Homo sapiens) (UniProt P00533). The assay can be described thus: EGFR binders on small-molecule microarrays, primary screen, biochemical, small-molecule microarray, 635 nm fluorescence (AID 1104).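 Note: score merges 667 nm emission intensity with spot signal to noise over triplicate slides.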 The settings on record: EGFR binding, higher = more signal.
Chain of Epidermal growth factor receptor (Homo sapiens) (P00533 whole entry, looked up): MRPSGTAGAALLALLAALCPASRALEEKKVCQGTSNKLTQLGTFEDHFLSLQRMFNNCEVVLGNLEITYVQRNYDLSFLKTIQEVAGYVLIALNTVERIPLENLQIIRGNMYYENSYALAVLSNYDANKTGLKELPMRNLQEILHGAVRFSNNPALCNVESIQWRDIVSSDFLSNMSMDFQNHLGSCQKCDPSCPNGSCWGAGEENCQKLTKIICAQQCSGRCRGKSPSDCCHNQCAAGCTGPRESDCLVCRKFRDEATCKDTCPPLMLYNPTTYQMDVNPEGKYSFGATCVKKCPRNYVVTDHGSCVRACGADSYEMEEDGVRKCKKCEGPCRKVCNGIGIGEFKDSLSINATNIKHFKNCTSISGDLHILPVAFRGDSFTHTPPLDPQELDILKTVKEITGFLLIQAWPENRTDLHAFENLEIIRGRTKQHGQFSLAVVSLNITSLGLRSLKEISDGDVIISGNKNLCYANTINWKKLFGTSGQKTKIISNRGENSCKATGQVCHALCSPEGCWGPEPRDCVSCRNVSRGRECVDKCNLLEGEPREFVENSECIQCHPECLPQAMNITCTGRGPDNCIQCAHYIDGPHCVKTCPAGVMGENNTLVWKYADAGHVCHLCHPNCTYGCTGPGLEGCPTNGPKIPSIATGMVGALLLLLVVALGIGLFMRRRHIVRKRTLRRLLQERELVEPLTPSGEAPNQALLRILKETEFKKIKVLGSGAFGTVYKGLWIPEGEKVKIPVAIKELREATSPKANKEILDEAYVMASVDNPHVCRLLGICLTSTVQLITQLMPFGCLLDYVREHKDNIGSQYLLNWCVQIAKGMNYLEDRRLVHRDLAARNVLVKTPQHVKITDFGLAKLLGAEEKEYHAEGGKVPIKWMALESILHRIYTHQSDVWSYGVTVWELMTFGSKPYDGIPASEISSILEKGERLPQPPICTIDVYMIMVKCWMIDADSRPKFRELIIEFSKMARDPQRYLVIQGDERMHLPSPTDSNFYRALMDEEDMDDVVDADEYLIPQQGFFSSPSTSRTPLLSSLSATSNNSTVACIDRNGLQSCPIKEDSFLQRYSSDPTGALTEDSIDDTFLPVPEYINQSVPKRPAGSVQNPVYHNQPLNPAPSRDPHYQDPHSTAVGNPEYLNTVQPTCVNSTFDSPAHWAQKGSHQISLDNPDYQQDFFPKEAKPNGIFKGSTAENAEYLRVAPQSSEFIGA
For assay [8], the target named is Follistatin-related protein 3 (Homo sapiens) (UniProt O95633). The assay can be described thus: FSTL3 binders on small-molecule microarrays, primary screen, biochemical, small-molecule microarray, 635 nm fluorescence (AID 1105).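 Note: score merges emission near 667 nm and signal to noise per printed spot across three slides.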 As to conditions: FSTL3 binding, higher = more signal.
Chain of Follistatin-related protein 3 (Homo sapiens) (O95633 whole entry, looked up): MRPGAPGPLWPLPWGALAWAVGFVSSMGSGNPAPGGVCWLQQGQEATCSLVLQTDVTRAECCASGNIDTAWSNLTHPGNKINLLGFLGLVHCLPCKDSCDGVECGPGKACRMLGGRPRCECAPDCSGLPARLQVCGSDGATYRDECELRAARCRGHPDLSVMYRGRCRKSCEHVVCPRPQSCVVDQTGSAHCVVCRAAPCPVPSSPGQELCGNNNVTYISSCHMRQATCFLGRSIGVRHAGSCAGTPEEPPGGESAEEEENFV
In assay [9] the target is Dickkopf-related protein 1 (Homo sapiens) (UniProt O94907). The assay can be described thus: DKK1 binders on small-molecule microarrays, primary screen, biochemical, small-molecule microarray, 635 nm fluorescence scan (AID 1106).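 Note: score merges emission near 667 nm with signal to noise over three replicate slides.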 As to conditions: DKK1 binding, higher = more signal.
Chain of Dickkopf-related protein 1 (Homo sapiens) (O94907 whole entry, looked up): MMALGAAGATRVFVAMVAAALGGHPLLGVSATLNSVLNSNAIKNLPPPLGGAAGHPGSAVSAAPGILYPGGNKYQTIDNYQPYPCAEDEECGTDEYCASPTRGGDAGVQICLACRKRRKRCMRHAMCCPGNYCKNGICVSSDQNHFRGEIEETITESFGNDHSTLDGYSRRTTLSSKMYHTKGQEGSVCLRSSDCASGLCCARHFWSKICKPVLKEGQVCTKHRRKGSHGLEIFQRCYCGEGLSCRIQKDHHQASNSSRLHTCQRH
Assay [10] deals with Inhibin beta A chain (activin A). The assay can be described thus: INHBA (activin A) binders on microarrays, primary screen, biochemical, small-molecule microarray, 635 nm fluorescence scan (AID 1107).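 Note: mouse activin A protein probed at 4.33 µg/mL on printed slides; score merges bound-protein fluorescence near 667 nm with spot signal-to-noise.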 As to conditions: small-molecule microarray binding, higher = more signal.

For `O=C(NCc1ccccc1)[C@@]1(CCS(=O)(=O)c2ccccc2)N=C(c2ccc(OCCCO)cc2)O[C@H]1c1ccccc1`, the composite z-score in assay [1] is 0.691; in [2], 0.717; in assay [3], 1.03; in [5], 1.28; in assay [6], 1.12; in assay [7], -0.304. For the same compound, the composite z-score in assay [8] is 0.866; in assay [9], -0.393; in assay [10] it was 0.525. Further, the z-score in assay [4] was 0.0308 (inactive).

Consider `O=C1NC(=O)C2C1C=CC(C(O)c1ccccc1)N2Nc1ccc(Cl)cc1Cl` (stereo not given), for which the composite z-score in assay [1] was found to be 1.62; in [2], 0.394; in assay [3] it was 0.914; in [5], 1.14; in assay [6], 1.27; in [7], 0.531. Also, the figures for the composite z-score in assay [8], in assay [9] and in assay [10] were 1.27, -0.0035 and 0.705, respectively. Also, the z-score in [4] was -1.36 (inactive).

With `COc1cc2c(cc1OC)CN(C(=O)[C@H]1[C@@H]3C(=O)O[C@@H](c4ccccc4)[C@@H](c4ccccc4)N3[C@@H](c3ccc(O)cc3)[C@]13C(=O)Nc1ccc(C#CCNC(N)=O)cc13)CC2`, the composite z-score is 1.11 in assay [1]; -0.0741 in [2]; 0.0306 in assay [3]; 1.11 in [5]; -0.294 in assay [6]; -0.0357 in assay [7]. Besides, the results for the composite z-score in [8], in [9] and in assay [10] were 0.903, 0.596 and 0.544, respectively. The z-score in assay [4] was -0.996 (inactive).

With `[N-]=[N+]=NCc1ccccc1[C@@H]1OC(c2ccc(OCCCO)cc2)=N[C@]1(CCS(=O)(=O)c1ccccc1)C(=O)NCCN1CCOCC1`, the composite z-score in assay [1] is 0.916; in assay [2] it was 0.934; in assay [3] it was 0.952; in [5], 1.42; in assay [6], 1.05; in assay [7] it was 0.778. The figures for the composite z-score in assay [8], in assay [9] and in assay [10] were 1.46, 0.535 and 0.745, respectively. In addition, the z-score in [4] is -0.406 (inactive).

With `CN1C(=O)C2C=CC(C(O)c3ccccc3)N(Nc3ccccc3)C2C1=O` (stereo not given), the composite z-score in assay [1] was 1.54; in assay [2], 0.754; in assay [3] it was 1.13; in assay [5], -0.678; in assay [6], -0.415; in assay [7], -1.32. Besides, the composite z-score in assay [8] was -0.674; in [9], -1.22; in assay [10] it was 0.918. Besides, in assay [4], the z-score was 1.03 (inactive).

Turning to `[N-]=[N+]=NCc1ccccc1C[C@]1(C(=O)N2CCOCC2)N=C(c2ccc(OCCCO)cc2)O[C@H]1c1ccccc1N=[N+]=[N-]`, the composite z-score in [1] was found to be 1; in assay [2] it was 0.873; in assay [3], 0.93; in [5] it was 1.31; in assay [6] it was 1.33; in assay [7], 0.466. For the same compound, the composite z-score in assay [8] is 1.37; in [9] it was 0.234; in assay [10], 0.878. The z-score in assay [4] was -0.928 (inactive).

Turning to `CN(C)C(=O)[C@]1(Cc2ccccc2N=[N+]=[N-])N=C(c2ccc(OCCCO)cc2)O[C@@H]1c1ccccc1`, the composite z-score in [1] was 1.47; in [2] it was 0.467; in assay [3], 0.787; in assay [5], 0.818; in assay [6], 1.28; in assay [7], 0.0161. For the same compound, the composite z-score in assay [8] is 0.373; in assay [9], -0.121; in assay [10] it was 0.545. Further, the z-score in assay [4] was -1.17 (inactive).

Regarding `CCCCC(O)C1C=CC2C(=O)N(c3ccccc3)C(=O)C2N1Nc1ccccc1F` (stereo not given), the composite z-score is 1.24 in assay [1]; 1.4 in assay [2]; 1.17 in [3]; 0.857 in [5]; 0.827 in [6]; -0.374 in [7]. The composite z-score was 0.443 in assay [8], -0.683 in assay [9] and 0.834 in assay [10]. The z-score in [4] was 0.826 (inactive).

Consider `CC(=O)NCCCC[C@@H]1NC(=O)[C@@H]2C[C@H](C(=O)NCCCCCCNC(=O)CS)[C@H](c3cccc(OCCO)c3)N2C1=O`, for which the composite z-score in assay [1] is 1.76; in [2], -0.0828; in assay [3], 0.466; in assay [5] it was 0.639; in [6], 1.12; in [7], 0.37. Besides, the values for the composite z-score in [8], in [9] and in assay [10] were 0.325, 0.791 and 0.388, respectively. For the same compound, the z-score in [4] was -0.289 (inactive).

Take `C=CC[C@]12N=C(c3ccc(OCCCO)cc3)O[C@H]1c1ccccc1N(Cc1ccccc1)C2=O`: the composite z-score in assay [1] is 1.28; in assay [2] it was 1.21; in [3], 1.37; in [5], 0.706; in assay [6] it was 0.524; in assay [7], 0.112. The composite z-score amounted to 0.836 in assay [8], 0.378 in [9] and 0.897 in [10]. The z-score in assay [4] was -0.415 (inactive).

For `CCCC[C@@H]1C[C@H]1[C@@H](NC(=O)c1ccco1)c1ccc(Cl)cc1`, the composite z-score was 0.428 in assay [1]; 0.807 in assay [2]; 1.03 in [3]; 0.438 in [5]; 1.15 in assay [6]; -0.0272 in [7]. Further, the composite z-score is 0.0636 in assay [8], 0.461 in assay [9] and 0.89 in assay [10]. Further, the z-score in [4] was -0.659 (inactive).

`CCOc1cc(C(O)C2C=CC3C(=O)N(c4ccccc4)C(=O)C3N2Nc2ccccc2)ccc1O` (stereo not given): the composite z-score in assay [1] is 0.716; in assay [2] it was -0.0126; in assay [3], 0.834; in assay [5] it was 0.671; in assay [6], 0.0622; in assay [7] it was -0.114. For the same compound, the results for the composite z-score in [8], in assay [9] and in assay [10] were 0.128, -0.832 and 0.829, respectively. For the same compound, the z-score in assay [4] was 0.608 (inactive).

In the case of `COc1ccc(C(O)C2C=CC3C(=O)NC(=O)C3N2Nc2ccccn2)c2ccccc12` (stereo not given), the composite z-score in assay [1] was 0.157; in assay [2], 0.046; in [3], 0.108; in assay [5], 0.392; in [6], -0.39; in assay [7], 0.307. In addition, the composite z-score turned out to be 0.16 in assay [8], 0.378 in [9] and 0.804 in [10]. Moreover, the z-score in [4] was 0.841 (inactive).

`CC(C)(C)OC(=O)CC[C@@]1(C(=O)NCC(O)CO)N=C(c2ccc(OCCCO)cc2)O[C@@H]1c1ccccc1N=[N+]=[N-]` (stereo not given in full): the composite z-score was 1.72 in assay [1]; 0.836 in assay [2]; 1.15 in assay [3]; 1.36 in assay [5]; -0.454 in [6]; -0.468 in [7]. Besides, the composite z-score in [8] worked out at 0.114; in [9], 0.311; in [10], 0.906. For the same compound, the z-score in assay [4] was -0.764 (inactive).

`COC(=O)C(CC#Cc1ccc2c(c1)[C@]1(C(=O)N2)[C@H](c2ccc(O)cc2)N2[C@H](c3ccccc3)[C@H](c3ccccc3)OC(=O)[C@H]2[C@@H]1C(=O)Nc1nc2ccccc2s1)C(=O)OC`: the composite z-score in assay [1] is 1.59; in [2], -0.0329; in assay [3], -0.105; in [5] it was 1.27; in [6], 1.04; in [7], 0.626. Also, the composite z-score in assay [8] is 0.929; in assay [9], 0.581; in assay [10], 0.598. In addition, the z-score in [4] is -0.596 (inactive).

For `COCCOC(=O)N1C(=O)[C@@]2(c3cc(C#Cc4ccc(OC)cc4)ccc31)[C@H](C(=O)N1CCCCCCC1)[C@H]1C(=O)O[C@H](c3ccccc3)[C@H](c3ccccc3)N1[C@@H]2c1ccc(OCCO)cc1`, the composite z-score stood at 1.37 in assay [1]; 2.34 in assay [2]; 1.45 in assay [3]; 1.7 in [5]; 1.33 in assay [6]; 1.13 in [7]. The results for the composite z-score in [8], in assay [9] and in [10] were 1.45, 1.76 and 1.58, respectively. Moreover, the z-score in assay [4] was -0.16 (inactive).
